# Experimental data taken from article PMC7862700, “An all-to-all approach to the identification of sequence-specific readers for epigenetic DNA modifications on cytosine”.
# What was measured:
# Assay in all cases: DAPPL (digital affinity profiling via proximity ligation, sequencing); 10 mM Tris-HCl pH 7.5, 50 mM NaCl, 1 mM DTT, 4% glycerol, room temperature, 30 min; GST-TFs on glutathione beads, 16-mer random dsDNA library, 0.1% formaldehyde crosslink after washing; high values mean tight binding
# Conditions in all cases: protein: recombinant; tags: N-terminal GST; dsDNA, one strand shown
# ETV1 = ETV1 (Homo sapiens, UniProt P50549 1-477)
# ETV1, sequence (P50549 whole entry, the tested form may be a part): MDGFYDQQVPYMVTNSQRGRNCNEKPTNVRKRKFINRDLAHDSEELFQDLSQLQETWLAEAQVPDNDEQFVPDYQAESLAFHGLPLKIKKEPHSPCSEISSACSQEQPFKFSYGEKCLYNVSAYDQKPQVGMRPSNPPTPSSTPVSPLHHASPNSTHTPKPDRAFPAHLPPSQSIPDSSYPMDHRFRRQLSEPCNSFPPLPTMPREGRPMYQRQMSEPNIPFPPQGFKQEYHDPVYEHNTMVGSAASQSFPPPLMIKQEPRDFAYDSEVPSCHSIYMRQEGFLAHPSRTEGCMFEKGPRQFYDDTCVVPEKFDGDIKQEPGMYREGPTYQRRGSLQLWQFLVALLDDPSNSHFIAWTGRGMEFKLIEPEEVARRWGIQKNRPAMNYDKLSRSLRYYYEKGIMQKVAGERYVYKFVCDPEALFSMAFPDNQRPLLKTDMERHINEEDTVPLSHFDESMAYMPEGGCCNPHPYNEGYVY
# Procedure, shortened: (§1)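 Human transcription factors fused to GST were expressed in yeast, captured on glutathione beads, given DNA barcodes and pooled with a GST-only negative control. Pools were incubated with 200 nmole of a 16-mer random double-stranded DNA library in Tris/NaCl/DTT/glycerol buffer at room temperature for 30 min. They were then washed, crosslinked with 0.1% formaldehyde, proximity-ligated (BsaI/T4 ligase, 1 h, 37 °C), PCR-amplified and sequenced on an Illumina NextSeq500. Binding signal is each 6-mer's read frequency for a factor divided by its frequency for the GST control.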
# ERF = molecular target: T1, ERF (Homo sapiens, UniProt P50548 1-548)
# T1 sequence: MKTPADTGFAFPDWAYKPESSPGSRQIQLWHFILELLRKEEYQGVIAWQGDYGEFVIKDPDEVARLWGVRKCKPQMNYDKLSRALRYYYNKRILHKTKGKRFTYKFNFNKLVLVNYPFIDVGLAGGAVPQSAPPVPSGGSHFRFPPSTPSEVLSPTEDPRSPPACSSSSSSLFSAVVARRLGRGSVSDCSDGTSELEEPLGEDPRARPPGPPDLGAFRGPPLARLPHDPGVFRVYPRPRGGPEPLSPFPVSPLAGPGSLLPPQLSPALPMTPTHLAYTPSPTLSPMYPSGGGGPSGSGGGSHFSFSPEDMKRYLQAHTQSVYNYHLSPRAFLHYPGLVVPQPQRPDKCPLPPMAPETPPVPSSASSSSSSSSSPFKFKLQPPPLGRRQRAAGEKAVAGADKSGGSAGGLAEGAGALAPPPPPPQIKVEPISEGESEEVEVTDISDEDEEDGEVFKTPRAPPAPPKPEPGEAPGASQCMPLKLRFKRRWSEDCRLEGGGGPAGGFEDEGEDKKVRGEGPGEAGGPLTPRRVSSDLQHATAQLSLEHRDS
# Procedure, shortened: as §1
# ETV3L = molecular target: T2, ETV3L (Homo sapiens, UniProt Q6ZN32 1-361)
# T2 sequence: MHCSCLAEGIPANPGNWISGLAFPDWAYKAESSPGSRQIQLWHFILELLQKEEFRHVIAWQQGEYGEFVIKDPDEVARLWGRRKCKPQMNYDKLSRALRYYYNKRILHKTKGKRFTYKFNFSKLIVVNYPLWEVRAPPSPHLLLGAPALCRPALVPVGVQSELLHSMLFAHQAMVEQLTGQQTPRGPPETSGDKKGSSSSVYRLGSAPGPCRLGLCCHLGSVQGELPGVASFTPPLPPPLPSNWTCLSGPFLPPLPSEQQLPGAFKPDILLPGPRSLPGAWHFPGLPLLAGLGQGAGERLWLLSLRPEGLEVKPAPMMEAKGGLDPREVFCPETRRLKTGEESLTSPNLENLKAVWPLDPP
# Procedure, shortened: as §1
# ETS2 = molecular target: T3, ETS2 (Homo sapiens, UniProt P15036 1-469)
# T3 sequence: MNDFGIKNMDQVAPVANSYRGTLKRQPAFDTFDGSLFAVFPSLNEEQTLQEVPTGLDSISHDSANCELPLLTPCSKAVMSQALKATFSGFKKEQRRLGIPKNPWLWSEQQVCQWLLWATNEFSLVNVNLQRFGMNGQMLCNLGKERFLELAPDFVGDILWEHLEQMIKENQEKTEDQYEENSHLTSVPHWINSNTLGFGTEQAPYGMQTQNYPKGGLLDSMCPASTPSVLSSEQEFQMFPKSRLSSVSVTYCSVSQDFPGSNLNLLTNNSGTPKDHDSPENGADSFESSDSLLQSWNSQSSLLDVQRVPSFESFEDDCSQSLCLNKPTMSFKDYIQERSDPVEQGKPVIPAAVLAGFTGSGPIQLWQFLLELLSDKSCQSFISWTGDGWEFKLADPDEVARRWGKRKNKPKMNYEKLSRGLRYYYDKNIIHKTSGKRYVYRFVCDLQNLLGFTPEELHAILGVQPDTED
# Procedure, shortened: as §1
# SPDEF = molecular target: T4, SPDEF (Homo sapiens, UniProt O95238 1-335)
# T4 sequence: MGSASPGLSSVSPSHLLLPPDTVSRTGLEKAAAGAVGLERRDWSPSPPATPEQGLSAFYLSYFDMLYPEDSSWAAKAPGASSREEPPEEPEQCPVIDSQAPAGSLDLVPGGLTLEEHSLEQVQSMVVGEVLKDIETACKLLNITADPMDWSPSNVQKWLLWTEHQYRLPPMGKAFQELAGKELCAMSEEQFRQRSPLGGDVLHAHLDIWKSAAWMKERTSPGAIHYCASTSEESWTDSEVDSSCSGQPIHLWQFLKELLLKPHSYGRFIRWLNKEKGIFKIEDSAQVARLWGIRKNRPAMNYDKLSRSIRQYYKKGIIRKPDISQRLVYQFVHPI
# Procedure, shortened: as §1
# ETV7 = molecular target: T5, ETV7 (Homo sapiens, UniProt Q9Y603 1-341)
# T5 sequence: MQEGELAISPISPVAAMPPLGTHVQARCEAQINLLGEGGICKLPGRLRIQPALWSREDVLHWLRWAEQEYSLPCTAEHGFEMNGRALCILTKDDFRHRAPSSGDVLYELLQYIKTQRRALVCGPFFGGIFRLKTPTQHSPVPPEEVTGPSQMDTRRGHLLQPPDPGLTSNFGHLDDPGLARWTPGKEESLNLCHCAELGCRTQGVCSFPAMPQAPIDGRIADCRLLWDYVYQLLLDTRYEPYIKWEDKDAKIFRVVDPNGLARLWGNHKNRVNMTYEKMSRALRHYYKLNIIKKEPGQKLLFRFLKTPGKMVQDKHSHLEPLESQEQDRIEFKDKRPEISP
# Procedure, shortened: as §1
# ELF5 = molecular target: T6, ELF5 (Homo sapiens, UniProt Q9UKW6-2 1-255)
# T6 sequence: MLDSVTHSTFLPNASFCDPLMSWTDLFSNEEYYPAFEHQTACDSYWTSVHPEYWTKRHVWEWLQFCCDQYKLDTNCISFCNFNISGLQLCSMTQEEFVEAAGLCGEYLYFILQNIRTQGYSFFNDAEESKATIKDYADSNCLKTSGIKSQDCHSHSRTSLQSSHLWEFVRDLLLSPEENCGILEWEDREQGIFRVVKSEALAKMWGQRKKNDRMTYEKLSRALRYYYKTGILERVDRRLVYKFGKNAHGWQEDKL
# Procedure, shortened: as §1
# ETV3 = molecular target: T7, ETV3 (Homo sapiens, UniProt P41162-2 1-143)
# T7 sequence: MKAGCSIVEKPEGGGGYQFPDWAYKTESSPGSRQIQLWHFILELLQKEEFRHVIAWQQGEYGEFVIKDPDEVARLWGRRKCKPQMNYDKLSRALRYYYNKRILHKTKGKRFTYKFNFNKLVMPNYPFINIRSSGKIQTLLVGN
# Procedure, shortened: as §1
# ETV6 = ETV6 (Homo sapiens, UniProt P41212 1-452)
# ETV6, sequence (P41212 whole entry): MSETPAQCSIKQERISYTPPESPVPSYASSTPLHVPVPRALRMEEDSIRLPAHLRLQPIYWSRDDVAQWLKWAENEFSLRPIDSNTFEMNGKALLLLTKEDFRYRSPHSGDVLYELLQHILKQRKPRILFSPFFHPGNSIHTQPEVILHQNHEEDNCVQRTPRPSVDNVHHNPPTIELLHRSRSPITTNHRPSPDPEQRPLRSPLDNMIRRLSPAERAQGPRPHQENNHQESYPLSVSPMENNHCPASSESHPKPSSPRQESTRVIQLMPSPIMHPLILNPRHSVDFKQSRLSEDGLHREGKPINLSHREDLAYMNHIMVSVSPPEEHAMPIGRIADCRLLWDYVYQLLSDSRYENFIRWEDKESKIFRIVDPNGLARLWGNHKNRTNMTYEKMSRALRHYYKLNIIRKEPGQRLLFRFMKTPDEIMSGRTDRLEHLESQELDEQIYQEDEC
# Procedure, shortened: as §1
sequence,measurement,setting,value
GTTCTC,binding signal,ETV1,"1.34 fold enrichment (6-mer frequency, TF over GST control)"
same,binding signal,ERF,"1.22 fold enrichment (6-mer frequency, TF over GST control)"
same,binding signal,ETV3L,"1.35 fold enrichment (6-mer frequency, TF over GST control)"
same,binding signal,ETS2,"1.24 fold enrichment (6-mer frequency, TF over GST control)"
same,binding signal,SPDEF,"1.22 fold enrichment (6-mer frequency, TF over GST control)"
same,binding signal,ETV7,"1.26 fold enrichment (6-mer frequency, TF over GST control)"
same,binding signal,ELF5,"1.25 fold enrichment (6-mer frequency, TF over GST control)"
same,binding signal,ETV3,"1.35 fold enrichment (6-mer frequency, TF over GST control)"
same,binding signal,ETV6,"1.23 fold enrichment (6-mer frequency, TF over GST control)"
